Assay results: PubChem BioAssay (Tox21)
“And” between values parts separate entries of the source, which are not always exact repeats. Identical values can stand only once. Results filed as inconclusive are left out. Unmarked numbers belong to inactive results. The source made the active and inactive calls. No rule for the calls is given here.

Assay: qHTS assay to identify small molecule antagonists of the estrogen related receptor signaling pathway with the pleiotropic PPARgamma coactivator (PGC) from Tox21 10K library (AID 1224841); also: actives are mostly falling curves and most rising ones were filed inactive; nearly all actives have a fitted effect of over 50% in size
Details: PGC/ERR reporter cell line, ONE-Glo luciferase, 18 h; series mostly up to 92.4 µM; activity, negative = inhibition: at the top concentration
Description: U.S. Tox21 Program National Center for Advancing Translational Sciences [NCATS] NIH Chemical Genomics Center [NCGC] U.S. Environmental Protection Agency [EPA] National Institutes of Environmental Health Sciences [NIEHS] National Toxicology Program [NTP] U.S. Food and Drug Administration [FDA] Tox21 Assay Overview: Estrogen related receptors (ERRs), the first orphan nuclear receptors discovered, play an important role in the control of cellular energy metabolism. ERRs are required for high-energy production in response to the environmental challenges. The pleiotropic PPARgamma coactivator (PGC) is a major partner of ERR and a key regulator in energy homeostasis. Together they have been implicated in the etiology of metabolic disorders such as Type 2 diabetes and metabolic syndrome. ERR-alpha was also identified as an adverse marker for breast cancer progression; ERR-alpha-positive tumors have a poor prognosis. To screen and to identify environmental compounds that perturb the ERR and PGC/ERR signaling pathways could provide valuable information for potential therapeutic or preventive measures in the treatment of metabolic disease. For identifying PGC/ERR antagonists, PGC/ERR cell line (provided by NTP) has been used to screen Tox21 10K library.
Tox21 Assay Protocol Summary: The PGC/ERR cells were dispensed at 2,000 cells/5 ul/well in 1536-well white plates using a Multidrop dispenser. After the assay plates were incubated at a 37 C/5% CO2 incubator for 6 hours, 23 nL of compounds dissolved in DMSO, positive and negative controls or DMSO only was transferred to the assay plate by a pin tool. The plates were incubated at 37 C for 18 hours. 4 ul/well of One-Glo reagent was added into the assay plates using a Flying Reagent Dispenser. After 30-minute incubation at room temperature, the luminescence intensity in the plates was measured using a ViewLux plate reader.
% is scaled to controls: 0 for no effect and ±100 for the full control effect; potency is read from the fitted curve at half-maximal effect.

| SMILES | Potency | activity, negative = inhibition |
| --- | --- | --- |
| CCCN(CCC)C(=O)C(CCC(=O)OCCCN1CCN(CCOC(=O)Cc2c(C)n(C(=O)c3ccc(Cl)cc3)c3ccc(OC)cc23)CC1)NC(=O)c1ccccc1 (stereo not given) | 29.8 µM (active) |  |
| COc1ccc(-c2ccc3cc(C(=O)O)ccc3c2)cc1C12CC3CC(CC(C3)C1)C2 |  | 29.6% [at 42.5 µM] |
| C[n+]1ccn(Cc2ccccc2)c1 |  | -21.8% |
| Nc1nc2ccccc2n1Cc1ccc(F)cc1 |  | -29.3% [at 42.5 µM] |
| O=C(Nc1cccc(Cl)c1)OCC#CCCl | 21.7 µM (active) |  |
| CCOc1nc2cccc(C(=O)OC(C)OC(=O)OC3CCCCC3)c2n1Cc1ccc(-c2ccccc2-c2nn[nH]n2)cc1 (stereo not given) | 54.4 µM (active) |  |
| CCCCCCOC(=O)c1ccc(O)cc1 |  | 130% |
| CCCC(=O)OC[C@@H](OC(=O)CCC)[C@@H](OC(=O)CCC)[C@H](Cn1c2nc(=O)[nH]c(=O)c-2nc2cc(C)c(C)cc21)OC(=O)CCC | 23.7 µM (active) |  |
| CN1CCC(Nc2ncc3ncnc(Nc4ccc(F)c(Cl)c4)c3n2)CC1 |  | 100% [at 42.5 µM] |
| O=c1[nH]sc2cc(Cl)ccc12 | 0.298 µM (active) |  |
| CN(C)c1ccc(C2(c3ccc(N(C)C)cc3)OC(=O)c3cc(N(C)C)ccc32)cc1 |  | 3.62% |
| CCCN(CCC)c1c([N+](=O)[O-])cc(C(F)(F)F)c(N)c1[N+](=O)[O-] | 38.5 µM (active) |  |
| CC(C)CCCCCCCCCCCCCCC(=O)O |  | -31.2% |
| Cc1cc(CCN2CCN(c3nsc4ccccc34)CC2)cc2c1NC(=O)CC2(C)C | 7.7 µM (active) |  |
| CC[C@@]1(O)C(=O)OCc2c1cc1n(c2=O)Cc2cc3c(CN(C)C)c(O)ccc3nc2-1 | 16.8 µM (active) |  |
| Cc1cc(O)c(C(C)(C)C)cc1Sc1cc(C(C)(C)C)c(O)cc1C | 21.6 µM (active) |  |
| Nc1cc(C(F)(F)F)ccc1S | 29.8 µM (active) |  |
| O=c1[nH]cnc2nc[nH]c12 |  | 32.6% [at 42.5 µM] |
| CCC(C)(C)C1CCCCC1OC(C)=O (stereo not given) |  | 9.9% |
| CC1=C(C(=O)OC(C)C)C(c2cccc([N+](=O)[O-])c2)C(C(=O)OC2CN(C(c3ccccc3)c3ccccc3)C2)=C(N)N1 (stereo not given) | 26.6 µM (active) |  |

| SMILES | Potency | activity, negative = inhibition |
| --- | --- | --- |
| O=S1(=O)CC(Cl)(Cl)C(Cl)(Cl)C1 | 13.7 µM (active) |  |
| OCCN(CCO)c1nc(N2CCCCC2)c2nc(N(CCO)CCO)nc(N3CCCCC3)c2n1 | 21.1 µM (active) |  |
| CCCCN1C(=O)[C@@H]([C@H](O)C2CCCCC2)NC(=O)C12CCN(Cc1ccc(Oc3ccc(C(=O)O)cc3)cc1)CC2 |  | -14.5% |
| N#CSc1ccc(N)c([N+](=O)[O-])c1 | 30.8 µM (active) |  |
| C=C(C)C(=O)OCC(O)COc1ccc(C(C)(C)c2ccc(OCC(O)COC(=O)C(=C)C)cc2)cc1 (stereo not given) | 43.3 µM (active) |  |
| Cc1cc2c(cc1C(F)(F)F)N(C(=O)Nc1ccc(Oc3cccnc3C)nc1)CC2 | 7.81 µM (active) |  |
| COc1cc(-c2ccc(N=C=O)c(OC)c2)ccc1N=C=O |  | 2.72% [at 42.5 µM] |
| C/C=C(\C)C(=O)OCc1ccccc1 |  | 1.04% |
| CCCCCCCCCCC=O |  | -1.77% |
| CCc1cc(Cc2cc(CC)c(N)c(CC)c2)cc(CC)c1N | 21.7 µM (active) |  |
| C1CCCC1 |  | 8.77% |
| CCC(C)Nc1ccc(NC(C)CC)cc1 (stereo not given) | 8.8 µM (active) |  |
| N/C(=N\N=C\c1ccc(Cl)cc1)N/N=C/c1ccc(Cl)cc1 |  | 4.07% [at 42.5 µM] |
| CC(C)(C)NC(=O)[C@@H]1C[C@@H]2CCCC[C@@H]2CN1C[C@@H](O)[C@H](Cc1ccccc1)NC(=O)[C@H](CC(N)=O)NC(=O)c1ccc2ccccc2n1 | 27.7 µM (active) |  |
| CCCCCCCCCCn1cc[n+](CCCCCCCCCC)c1C | 27.3 µM (active) |  |
| [Cl][Au]([Cl])[Cl] | 1.72 µM (active) |  |
| Cc1onc(-c2c(Cl)cccc2Cl)c1C(=O)N[C@@H]1C(=O)N2[C@@H]1SC(C)(C)[C@@H]2C(=O)O |  | -13.6% [at 42.5 µM] |
| C[C@H]1[C@H]2CC[C@H]3[C@@H]4CC=C5C[C@@H](N(C)C)CC[C@]5(C)[C@H]4CC[C@]23CN1C |  | -5.97% [at 42.5 µM] |
| O=c1c(-c2ccccc2)c1-c1ccccc1 | 9.44 µM (active) |  |
| CCCCC(CC)COP(=O)(O)OCC(CC)CCCC (stereo not given) | 27.4 µM (active) and 21.7 µM (active) |  |
